Assay results taken from PubChem BioAssay (NCI).
“And” between values parts separate entries of the source, which are not always exact repeats. Identical values can stand only once. This is part of a sample that, as a whole, favours compounds with a hit. Of some 83,000 tested, about 20% had one in any assay.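 Compound tested at a single concentration for 48 hours in 96-well plates; a percent growth value below 10 was scored as active.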 The source made the active and inactive calls.

Key:
Experiment in all cases: NCI-60 one-dose screen, 48 h (100 = growth as untreated, 0 = no growth, -100 = all killed)
[1] = tested on: DU-145 prostate
[2] = tested on: K-562 leukemia
[3] = tested on: MALME-3M melanoma
[4] = tested on: MDA-MB-231 breast
[5] = tested on: RXF 393 renal
[6] = tested on: SF-268 CNS
[7] = tested on: SF-295 CNS
[8] = tested on: SF-539 CNS
[9] = tested on: UACC-257 melanoma

Measured: growth

CC[C@@H](C)C(=O)O[C@H]1[C@H](O)[C@H]2[C@@H](CN3C[C@@H](C)CC[C@H]3[C@@]2(C)O)[C@@H]2C[C@]34O[C@]5(O)[C@@H](OC(=O)[C@@](C)(O)CC)CC[C@@]3(C)[C@@H]5[C@@H](OC(C)=O)[C@@H](OC(C)=O)[C@H]4[C@@]21O
inactive: [1]; 10 µM unless noted 107% | [2]; 10 µM unless noted 83.9% | [3]; 10 µM unless noted 103% | [4]; 10 µM unless noted 94.2% | [5]; 10 µM unless noted 94.5% | [6]; 10 µM unless noted 102% | [7]; 10 µM unless noted 97.2% | [8]; 10 µM unless noted 100%

CC1OC(=O)C(C(C)C)NC(=O)C(C(C)C)OC(=O)C(C(C)C)NC(=O)C(C)OC(=O)C(C(C)C)NC(=O)C(C(C)C)OC(=O)C(C(C)C)NC(=O)C(C)OC(=O)C(C(C)C)NC(=O)C(C(C)C)OC(=O)C(C(C)C)NC1=O (stereo not given)
active: [1]; 10 µM unless noted -60.2% | [2]; 10 µM unless noted -38.2% | [3]; 10 µM unless noted 9.37% | [4]; 10 µM unless noted -67.9% | [5]; 10 µM unless noted -63.1% | [6]; 10 µM unless noted 5.42% | [7]; 10 µM unless noted -27.1% | [8]; 10 µM unless noted -91.4% | [9]; 10 µM unless noted -53.5%

C[C@]12CCc3sc(Nc4ccc(OC(F)(F)F)cc4)nc3C1=CC[C@@H]1[C@@H]2CC[C@]2(C)C(=O)CC[C@@H]12
active: [2]; 10 µM unless noted 8.2% | [5]; 10 µM unless noted -32.2% | [7]; 10 µM unless noted -2.71% | [8]; 10 µM unless noted -5.4%
inactive: [1]; 10 µM unless noted 66.1% | [3]; 10 µM unless noted 76.8% | [4]; 10 µM unless noted 73.5% | [6]; 10 µM unless noted 68.6% | [9]; 10 µM unless noted 84%

CSc1cc(/C=C(\C)[C@@H]2C[C@@H]3O[C@]3(C)CCC[C@H](C)[C@H](O)[C@@H](C)C(=O)C(C)(C)[C@@H](O)CC(=O)O2)n(CCNC(=O)OC(C)(C)C)n1
inactive: [1]; 10 µM unless noted 58% | [2]; 10 µM unless noted 36.4% | [3]; 10 µM unless noted 78.7% | [4]; 10 µM unless noted 63.8% | [5]; 10 µM unless noted 63.6% | [6]; 10 µM unless noted 70.6% | [7]; 10 µM unless noted 73.5% | [8]; 10 µM unless noted 54% | [9]; 10 µM unless noted 91.9%

CC[C@H](C)[C@H](NC(=O)C12CC(NC)(C1)C2)C(=O)N(C)[C@H](C[C@@H](OC(C)=O)c1nc(C(=O)N[C@@H](Cc2ccccc2)C[C@H](C)C(=O)OC)cs1)C(C)C
active: [1]; 10 µM unless noted -8.21% | [2]; 10 µM unless noted 6.14% | [7]; 10 µM unless noted 4.61% | [8]; 10 µM unless noted -7.76%
inactive: [3]; 10 µM unless noted 69% | [4]; 10 µM unless noted 13.8% | [5]; 10 µM unless noted 13.4% | [6]; 10 µM unless noted 30.4% | [9]; 10 µM unless noted 56.6%

CCCC1CCCCC12C(=O)NC(=O)NC2=O (stereo not given)
inactive: [1]; 10 µM unless noted 104% and 109% | [2]; 10 µM unless noted 101% | [3]; 10 µM unless noted 86.4% and 112% | [4]; 10 µM unless noted 89.3% and 120% | [5]; 10 µM unless noted 104% and 110% | [6]; 10 µM unless noted 105% and 102% | [7]; 10 µM unless noted 95.5% and 108% | [8]; 10 µM unless noted 97.1% and 111% | [9]; 10 µM unless noted 103% and 94.1%

COc1ccc2c(c1)c(-c1nc(-c3cn(C)c4ncccc34)cs1)cn2CCCCN1CCOCC1
active: [2]; 10 µM unless noted -41% | [3]; 10 µM unless noted -59.5% | [4]; 10 µM unless noted 5.75% | [5]; 10 µM unless noted 0.734% | [7]; 10 µM unless noted -48.5%
inactive: [1]; 10 µM unless noted 46.8% | [6]; 10 µM unless noted 52.8% | [8]; 10 µM unless noted 30.8% | [9]; 10 µM unless noted 63.5%

COC(=O)C1=CCCN(C)C1
inactive: [1]; 10 µM unless noted 111% and 112% | [2]; 10 µM unless noted 93.2% and 104% | [3]; 10 µM unless noted 96.2% and 109% | [4]; 10 µM unless noted 115% and 107% | [5]; 10 µM unless noted 102% and 106% | [6]; 10 µM unless noted 116% and 104% | [7]; 10 µM unless noted 97.9% and 98.3% | [8]; 10 µM unless noted 103% and 109% | [9]; 10 µM unless noted 96.8%

O=C1c2ccccc2C(=O)N1N1CC1c1ccccc1 (stereo not given)
inactive: [1]; 10 µM unless noted 109% | [2]; 10 µM unless noted 97.7% | [3]; 10 µM unless noted 91.9% | [4]; 10 µM unless noted 118% | [5]; 10 µM unless noted 107% | [6]; 10 µM unless noted 104% | [7]; 10 µM unless noted 104% | [8]; 10 µM unless noted 102% | [9]; 10 µM unless noted 101%

COC[C@H]1OC(=O)c2coc3c2[C@@]1(C)C1=C(C3=O)[C@@H]2CCC(=O)[C@@]2(C)C[C@H]1OC(C)=O
inactive: [1]; 10 µM unless noted 45.2% | [2]; 10 µM unless noted 70.7% | [3]; 10 µM unless noted 32.8% | [4]; 10 µM unless noted 67.8% | [5]; 10 µM unless noted 10.4% | [6]; 10 µM unless noted 51.8% | [7]; 10 µM unless noted 39.5% | [8]; 10 µM unless noted 28.6% | [9]; 10 µM unless noted 23%

CCOC(=O)P(=O)(OCC)OCC
inactive: [1]; 10 µM unless noted 115% | [2]; 10 µM unless noted 121% | [3]; 10 µM unless noted 122% | [4]; 10 µM unless noted 110% | [5]; 10 µM unless noted 115% | [6]; 10 µM unless noted 104% | [7]; 10 µM unless noted 126% | [8]; 10 µM unless noted 106% | [9]; 10 µM unless noted 102%

CC[C@H](C)[C@H](NC(=O)c1cnccn1)C(=O)N(C)[C@H](C[C@@H](OC(C)=O)c1nc(C(=O)N[C@@H](Cc2ccccc2)C[C@H](C)C(=O)OC)cs1)C(C)C
active: [1]; 10 µM unless noted 6.92% | [2]; 10 µM unless noted 5.13% | [4]; 10 µM unless noted -4.71% | [7]; 10 µM unless noted -5.89% | [8]; 10 µM unless noted -21.9%
inactive: [3]; 10 µM unless noted 69.6% | [5]; 10 µM unless noted 17.4% | [6]; 10 µM unless noted 19.4% | [9]; 10 µM unless noted 44.3%

O=C(O)CCCc1ccc(N(CCCl)CCCl)cc1
active: [1]; 75 µM -5.07% | [8]; 75 µM -40.7%
inactive: [1]; 10 µM 111% and 98.7% | [2]; 10 µM 103% and 58.3% | [2]; 75 µM 31.8% | [3]; 10 µM 98.7% and 88.9% | [3]; 75 µM 43% | [4]; 10 µM 99.4% and 104% | [4]; 75 µM 93.5% | [5]; 10 µM 106% and 87.8% | [5]; 75 µM 12% | [6]; 10 µM 87.6% and 69.9% | [6]; 75 µM 34% | [7]; 10 µM 100% and 78.8% | [7]; 75 µM 13.4% | [8]; 10 µM 87.8% and 72.3% | [9]; 10 µM 104% and 73.4% | [9]; 75 µM 28.9%
